ATG4B inhibitor – inhibitors of human ATG4B cysteine protease | Q9Y4P1 | ATG4B cleavage of LC3-PLA2, NBD-HPC fluorescence, 1 h | inhibition, % at 8.33 µM | hit rate 0.51% among 340,000 | AID 504462; in the data active = inhibition above about 40%
Target sequence (Q9Y4P1 whole entry, looked up): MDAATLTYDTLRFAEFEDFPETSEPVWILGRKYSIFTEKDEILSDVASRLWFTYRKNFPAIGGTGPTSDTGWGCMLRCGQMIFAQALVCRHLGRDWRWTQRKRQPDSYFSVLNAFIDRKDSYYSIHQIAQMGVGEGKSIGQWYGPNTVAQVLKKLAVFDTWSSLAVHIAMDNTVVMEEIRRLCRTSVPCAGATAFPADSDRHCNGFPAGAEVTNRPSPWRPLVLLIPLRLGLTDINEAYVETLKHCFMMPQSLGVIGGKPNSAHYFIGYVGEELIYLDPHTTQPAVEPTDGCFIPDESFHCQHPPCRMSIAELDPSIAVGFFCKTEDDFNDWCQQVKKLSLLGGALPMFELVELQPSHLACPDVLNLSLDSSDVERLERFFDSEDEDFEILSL
Calb FLC – affects C. albicans growth with fluconazole; C. albicans CaCi-2 (fluconazole-resistant clinical isolate) + fluconazole, Alamar Blue growth, 48 h; hit rate 0.57% among 300,000; growth inhibition, % (no concentration beside the values);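 active = growth inhibition above about 58% in most replicates, limit read from the data, passing the limit was not always enough; inconclusive = exactly half the replicates above a set limit; inactive = most replicates below a set limit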;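 also: all wells also contain fluconazole at 8 µg/ml as a sub-toxic cotreatment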
Mot1-301 SUMO – blocks SUMOylation pathway, rescuing yeast Mot1-301 growth; hit rate 1% among 320,000; S. cerevisiae Mot1-301 growth rescue, ATP luminescence, 38.5C; percent above DMSO median, 100 means doubled; AID 2716; growth rescue, % at 18.8 µM;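 active = every valid replicate shows activation above 250% relative to neutral control wells; inactive = the rest, any valid replicate at or below 250%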
FAS TE block – blocks the thioesterase domain of human fatty acid synthase. recombinant FAS-TE, OMFH fluorogenic substrate, fluorescence endpoint. inhibition, % at 15 µM. hit rate 0.67% among 360,000;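 active = compounds whose normalised, plate-corrected inhibition of enzyme fluorescence in the single-dose primary screen is 50% or more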
NadD inh – inhibitors of Staphylococcus aureus NadD; inhibition, % at 20 µM; hit rate 0.78% among 360,000; purified NadD enzyme, colorimetric absorbance read-out; in the data active = inhibition above about 26%
Yeast Mot1 SUMO – SUMO pathway inhibitors in yeast Mot1-301 growth | shares compounds with Mot1-301 SUMO | S. cerevisiae Mot1-301 galactose growth, ATP luminescence, 24 h; -100 = growth of slx-deleted rescue strain | growth activity, percent, % at 42 µM | 2,300 tested, under 10 active;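 active = Signal drops as the depositor expects, and the fitted half-maximal dose is no more than ten times the top valid tested dose; inconclusive = Poor fit, or a flat curve whose signal drops by 30% to 70%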;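 also: more negative values mean stronger growth rescue toward the control strain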
Hits are given with their value; – = inactive; ? = inconclusive; · = no result shown; + = active, no number. Rows were chosen to be rich in hits. Some 3.1% of all compounds tested hit in one or more screens of this group.

SMILES	ATG4B inhibitor	Calb FLC	Mot1-301 SUMO	FAS TE block	NadD inh	Yeast Mot1 SUMO
COc1cccc(C(=O)NCc2ccc(-c3nc4ccccc4s3)cc2)c1	–	–	374.6	–	–	–
CC(=O)NCCNC(=O)C1(C)Cc2c(-c3cccc(C(F)(F)F)c3)ccnc2O1 (configuration not stated)	·	·	·	–	–	·
CCN(CC)CCCNC(=O)C1c2ccccc2C(=O)N(CCOC)C1c1ccc(F)cc1 (configuration not stated)	–	–	691	–	–	–
CN(C(=O)c1ccncc1)c1nnc(-c2cnccn2)s1	–	–	365	–	–	–
COc1ccc(C(=O)NC(=S)Nc2ccc(CN3CCCCC3)cc2)cc1Cl	–	–	636.5	–	–	–
CCOc1ncccc1-c1nc(-c2cccs2)no1	–	–	916.0	–	–	–
O=C(O)c1ccc(Br)cn1	–	–	–	–	–	·
Cc1nnc(SCC(=O)NC(C)(C)C)n1NCc1ccc(Cl)cc1	–	–	785	–	–	–
CC(C)C[C@H]1COc2cc(N3CC[C@H](O)C3)ccc2S(=O)(=O)N1	·	·	·	–	–	·
CCC(=O)Nc1ccc(S(=O)(=O)NCc2ccco2)cc1	–	–	659.5	–	–	–
Cc1ccc(S(=O)(=O)NCc2ccc(C(=O)N3CCN(c4ccccn4)CC3)cc2)cc1	–	–	662.0	–	–	–
Cc1ccc2nc(N3CCN(c4ccccc4F)CC3)c(C=O)c(=O)n2c1	–	?	–	–	–	·
O=[N+]([O-])c1cc([N+](=O)[O-])c(Oc2cncc(Cl)c2)cc1NC1CCCCCCC1	–	–	–	–	–	·
COC(=O)c1ccc(NC(=S)NC(=O)c2cc(-c3ccccc3)nc3ccccc23)cc1	–	–	–	–	–	·
Cc1cccc(C)c1NC(=O)C1(N(Cc2ccco2)C(=O)CC2NC(=O)NC2=O)CCCCC1 (configuration not stated)	–	–	413	–	–	–
Cn1c(=O)c(C(=O)c2ccc(S(C)(=O)=O)c(Cl)c2Cl)c(O)c2ccccc21	–	–	–	–	–	·
CCn1cc(C(=O)N(C)c2ccc(OC)cc2OC)c2cc(OC)c(OC)cc2c1=O	–	–	415	–	–	–
CC(C)NC(=O)c1ccc(-c2ccc(F)c(F)c2)c2ccoc12	·	·	·	–	–	·
CN(CCOc1ccc(Cl)cc1)CC(=O)Nc1ccc(OC(F)F)cc1	–	–	403	–	–	–
N#CC1(c2ccccc2)CCN(S(=O)(=O)c2ccc(OC(F)(F)F)cc2)CC1	–	–	–	–	–	·
CC(C)C(O)(C#CCN1CCCCCC1)c1ccccc1 (configuration not stated)	–	–	–	–	–	·
COc1ccc(OC)c(NC(=O)CSc2ccc(-c3cccnc3)nn2)c1	–	–	–	–	–	·
COc1cc(C(=O)NNC(=S)NC(=O)c2ccccc2C)cc(OC)c1OC	–	–	–	–	–	·
Cc1ccc(/C=C/C(O)=C2/C(=O)N(C)C3(C)CC2c2ccccc2O3)cc1 (configuration not stated)	–	–	–	–	–	·
Nc1cccc2c(=O)[nH][nH]c(=O)c12	–	·	·	–	–	·
SMILES	ATG4B inhibitor	Calb FLC	Mot1-301 SUMO	FAS TE block	NadD inh	Yeast Mot1 SUMO
O=C(CS(=O)c1ccc(C(F)(F)F)cc1[N+](=O)[O-])Oc1ccc(Cl)cc1 (configuration not stated)	–	–	380.3	–	–	–
CCCS(=O)(=O)NC(=O)C1(C)CCN(C(=O)c2ccc(SC(F)(F)F)cc2)C1 (configuration not stated)	·	·	·	–	–	·
CCN1C(=NCCCCO)N[C@@H](c2cccc(C(F)(F)F)c2)C(C(=O)OC)=C1C	–	–	658	–	–	–
CCC(Oc1ccc(C)cc1)C(=O)Nc1ccc(S(=O)(=O)Nc2nccs2)cc1 (configuration not stated)	–	–	–	–	–	·
CC1CC(C)(C)N2C(=O)C3(Nc4ccccc4S3)c3cccc1c32 (configuration not stated)	–	–	723	–	–	–
C[C@H](CO)N1C[C@H](C)[C@@H](CN(C)Cc2ccc(Cl)c(Cl)c2)Oc2c(NC(=O)CCC(F)(F)F)cccc2C1=O	–	·	–	–	–	·
Cc1cccc(CSc2ccc(-c3ccco3)nn2)c1	–	–	667.5	–	–	–
COCCCNS(=O)(=O)c1ccc(Oc2ncc(C(F)(F)F)cc2Cl)cc1	–	–	+	–	–	–
COc1ccc(C(O)c2ncc(-c3ccccc3)[nH]2)c(OC)c1 (configuration not stated)	·	·	·	–	–	·

Source: PubChem (several laboratories)
